In PubChem BioAssay (EPA / NIEHS):
Several values for one entry are separate records, joined by “and”; a condition that tells them apart may be missing. Identical values can stand only once. Activity calls are given as the source filed them. The calls were made as follows: active = hit-call score of the fitted dose curve at least 0.9, where 1 is the maximum; inactive = score below 0.9.

read-out: Interleukin-1 alpha (IL1a), IL1A (gene 3552); assay: BSK_LPS_IL1a: BioMAP Diversity Plus: LPS Assay for Interleukin-1 alpha (IL1a) Biomarker Activity (AID 2283080); settings: primary human HUVEC with PBMC; actives raise or lower the signal
Description: BSK_LPS is a cell-based, multiplexed-readout assay that uses umbilical vein endothelium and peripheral blood mononuclear cells, a human vascular primary cell co-culture, with measurements taken at 24 hours after chemical dosing in a 96-well plate.BSK_LPS_IL1a is an assay component measured in the BSK_LPS assay. It measures IL-a antibody related to regulation of gene expression using ELISA technology.Data from the assay component BSK_LPS_IL1a was analyzed into 1 assay endpoint. This assay endpoint, BSK_LPS_IL1a, was analyzed with bidirectional fitting relative to DMSO as the negative control and baseline of activity. Using a type of binding reporter, gain or loss-of-signal activity can be used to understand changes in the signaling as they relate to the gene IL1A. Furthermore, this assay endpoint can be referred to as a primary readout, because this assay has produced multiple assay endpoints where this one serves a signaling function. To generalize the intended target to other relatable targets, this assay endpoint is annotated to the cytokine intended target family, where the subfamily is interleukins.
The levels of cell surface (or secreted, indicated by the prefix "s") biomarker endpoints were measured by ELISA. Overt cytotoxicity to cells in confluent adherent cultures (all systems other than the BT system) was assessed by measuring total protein levels using sulforhodamine B (SRB) staining in parallel cultures at the time of biomarker measurements, indicated as SRB endpoints. For proliferation assays for adherent cell types, individual cell types are cultured at sub-confluence and relative cell numbers quantified by SRB staining at time points optimized for each system (48 h: 3C and CASM3C systems; 72 h: BT and HDF3CGF systems; 96 h: SAg system). SRB was performed by staining cells with 0.1% SRB after fixation with 10% TCA and reading wells at 560 nm.Viability and proliferation of PBMC (T cells) was quantified by Alamar Blue reduction for the SAg and BT systems. For PBMC viability (referred to as PBMC Cytotoxicity within the assay endpoint names), cells were plated (75,000/well in a 96-well plate) and then chemical samples added for 1 h before addition of activators, SEB and TSST-1 (20 ng/mL final concentration each). Cells were incubated for 90 h. Then, Alamar Blue (20 uL/well) (Invitrogen, Cat DAL1100) was added for 6 h, and the plates were read with a fluorescence microplate reader at 546/580 nm (excitation/emission). For PBMC proliferation, cells were plated and activated as above but incubated for only 16 h prior to addition of Alamar Blue. Plates were read after 6 h.

SMILES	outcome	AC50
CCOP(=O)(SC(C)CC)N1CCSC1=O (stereo not given)	inactive	
COc1cccc(C(=O)NN(C(=O)c2cc(C)cc(C)c2)C(C)(C)C)c1C	inactive	
CCOP(=O)(NC(C)C)Oc1ccc(SC)c(C)c1 (stereo not given)	inactive	
O=C(O)c1cc(Oc2ccc(C(F)(F)F)cc2Cl)ccc1[N+](=O)[O-]	inactive	
CCOP(=S)(OCC)OC(Cl)C(Cl)(Cl)Cl (stereo not given)	inactive	
CCc1cccc(C)c1N(C(=O)CCl)C(C)COC (stereo not given)	inactive	
Cc1ccn2nc(S(=O)(=O)Nc3c(F)cccc3F)nc2n1	inactive	
COP(=O)(NC(C)=O)SC (stereo not given)	inactive	
COc1ccc(C(=CC(=O)N2CCOCC2)c2ccc(Cl)cc2)cc1OC	inactive	
CCOC(=O)COc1cc(-c2nn(C)c(OC(F)F)c2Cl)c(F)cc1Cl	inactive	
CCCOc1nn(C(=O)NS(=O)(=O)c2ccccc2C(=O)OC)c(=O)n1C	inactive	
FC(F)C(F)(F)OCC(Cn1cncn1)c1ccc(Cl)cc1Cl (stereo not given)	inactive	
CCC(=NOC/C=C/Cl)C1=C(O)CC(C2CCOCC2)CC1=O (stereo not given)	inactive	
COP(=O)(OC)C(O)C(Cl)(Cl)Cl (stereo not given)	inactive	
CC(C)=CC1C(C(=O)OCN2C(=O)C3=C(CCCC3)C2=O)C1(C)C (stereo not given)	inactive	
S=C1NCCN1	inactive	
CCCCOC(=O)[C@@H](C)Oc1ccc(Oc2ccc(C#N)cc2F)cc1	inactive	
CCC(=O)Nc1ccc(Cl)c(Cl)c1	inactive	
CON=C(C(=O)OC)c1ccccc1CON=C(C)c1cccc(C(F)(F)F)c1	inactive	
CSc1nc(NC(C)C)nc(NC(C)C)n1	inactive	

SMILES	outcome	AC50
CNC(=O)ON=C(SC)C(=O)N(C)C	inactive	
CCCSP(=O)(OCC)SCCC	inactive	
CCOP(=S)(OCC)Oc1cc(C)nc(C(C)C)n1	inactive	
CSc1nnc(C(C)(C)C)c(=O)n1N	inactive	
CCOP(=S)(OCC)Oc1ccc([N+](=O)[O-])cc1	inactive	
C#CC(C)(C)NC(=O)c1cc(Cl)cc(Cl)c1	inactive	
CCOP(=O)(OCC)Oc1cc(C)nc(C(C)C)n1	inactive	
CNc1cnn(-c2cccc(C(F)(F)F)c2)c(=O)c1Cl	inactive	
O=[N+]([O-])c1cc(C(F)(F)F)c(Cl)c([N+](=O)[O-])c1Nc1ncc(C(F)(F)F)cc1Cl		1.35 µM (active) and 2.31 µM (active)
CCCCSP(=O)(SCCCC)SCCCC	inactive	
CC(Oc1cccc(Cl)c1)C(=O)O (stereo not given)	inactive	
CC1=NNC(=O)N(/N=C/c2cccnc2)C1	inactive	
COP(=O)(OC)SCn1c(=O)oc2cc(Cl)cnc21	inactive	
C[N+]1(C)CCCCC1	inactive	
CC[C@H](C)[C@H]1O[C@]2(C=C[C@@H]1C)C[C@@H]1C[C@@H](C/C=C(\C)[C@@H](O[C@H]3C[C@H](OC)[C@@H](O[C@H]4C[C@H](OC)[C@@H](NC)[C@H](C)O4)[C@H](C)O3)[C@@H](C)/C=C/C=C3\CO[C@@H]4[C@H](O)C(C)=C[C@@H](C(=O)O1)[C@]34O)O2		3.68 µM (active)
CCOC(=O)CC(SP(=O)(OC)OC)C(=O)OCC (stereo not given)	inactive	
CCCCOC(=O)c1ccccc1C(=O)O	inactive	
CNC(=O)Oc1cccc2c1OC(C)(C)O2	inactive	
CCCCN(CC)c1c([N+](=O)[O-])cc(C(F)(F)F)cc1[N+](=O)[O-]	inactive	
CN1COCN(Cc2cnc(Cl)s2)C1=N[N+](=O)[O-]	inactive	
